# Test results from PubChem BioAssay AID602409 (Sanford-Burnham Center for Chemical Genomics, 2012).
# This is one part of the list. Values without a mark were called inactive. The source made the active and inactive calls.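 Rule for the calls: active = mean inhibition over four retests above 40%; inactive = the rest.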
# Target: C-X-C chemokine receptor type 6 (Homo sapiens) (UniProt O00574)
# Experiment: CXCR6 beta-arrestin signal inhibition by hits – cell-based, single concentration, luminescence, confirmation (AID 602409);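 note: receptor stimulated with 10 nM CXCL16 agonist; beta-galactosidase fragment complementation upon beta-arrestin recruitment to receptor; plate controls were CXCL16 plus DMSO for no effect and DMSO without CXCL16 for full effect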
# Details: CHO-K1 CXCR6 PathHunter beta-arrestin, at 20 µM, stronger effect = higher value
# Sequence of C-X-C chemokine receptor type 6 (Homo sapiens) (O00574 whole entry, looked up, the tested form may be a part): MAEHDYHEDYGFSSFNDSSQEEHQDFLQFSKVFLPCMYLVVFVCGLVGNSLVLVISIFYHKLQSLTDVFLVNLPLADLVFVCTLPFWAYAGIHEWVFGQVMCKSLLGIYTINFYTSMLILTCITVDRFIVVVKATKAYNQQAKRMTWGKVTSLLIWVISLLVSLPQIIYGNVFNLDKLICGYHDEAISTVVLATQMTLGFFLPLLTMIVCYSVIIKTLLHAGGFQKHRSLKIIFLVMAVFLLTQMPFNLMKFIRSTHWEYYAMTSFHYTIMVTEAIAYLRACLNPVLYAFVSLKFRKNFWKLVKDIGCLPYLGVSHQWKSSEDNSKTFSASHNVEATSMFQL
row,SMILES,inhibition
1,O=C(Nc1ccccc1)c1nnsc1S(=O)(=O)c1ccc(Cl)cc1,19.7%
2,COc1ccc(-c2csc(Cc3nc(O)cs3)n2)cc1,77% (active)
3,O=C(C1CC(=O)N(C2CCCCC2)C1)N1CCN(c2ccccc2)CC1 (centres undefined),3.17%
4,Cc1c(C(=O)NCCN(C)C)oc2ccc(S(=O)(=O)N3CCCC3)cc12,10.1%
5,COC(=O)/C=C\C(=O)Nc1cccc([N+](=O)[O-])c1,45.6% (active)
6,Cc1cc(C(=O)NCCCc2ccccc2)no1,9.46%
7,CCN(CC)CCn1c(N)c(S(=O)(=O)c2ccccc2)c2nc3ccccc3nc21,55% (active)
8,COCCCNC(=S)NC(=O)c1ccc([N+](=O)[O-])cc1,19.8%
9,CCCCCCCCCCOC(=O)Cn1c(COc2cccc(OC)c2)[n+](C)c2ccccc21,4%
10,Cc1cc(C)nc(S/C=C/C(=O)c2ccccc2)n1,41.5% (active)
11,O=C(CSc1cccc2cccnc12)N/N=C/c1cccnc1,67.2% (active)
12,CCCCCCCCCCOC(=O)C[N+](C)(C)CC1CCCCC1O (centres undefined),14.4%
13,CCCCNC(=S)N/N=C1\CCCCc2ccccc21,24.7%
14,COc1cccc2sc(N(CCCN(C)C)C(=O)CCS(=O)(=O)c3ccccc3)nc12,81% (active)
15,CCOCCCN1C(=O)C2C(C(=O)Nc3ccc(OCC)cc3)C3C=CC2(O3)C1C(=O)NC1CCCCC1 (centres undefined),-4.97%
16,CC(=O)Nc1cc(-c2ccc(N3CCN(C)CC3)cc2)cn2c(-c3ccc(F)cc3)cnc12,31.3%
17,C/C(=N\NC(=O)Cc1ccc(Cl)cc1)c1ccccn1,104% (active)
18,O=C1C=CC(=O)N1c1ccc(N2CCCCC2)cc1,63.5% (active)
19,CC(=O)/C(=N\Nc1ccc(Cl)cc1Cl)Sc1cccc2cccnc12,81% (active)
20,Cc1ccc(-n2[nH]c(C)c(/C=N/N3C(=O)c4cccc5cccc(c45)C3=O)c2=O)cc1,60.2% (active)
21,O=C(Nc1ccccc1Cl)/C(Cl)=C(\Cl)S(=O)c1ccccc1 (centres undefined),81% (active)
22,O=[N+]([O-])/C=C/c1ccc2c(ccn2Cc2ccccc2)c1,76.2% (active)
23,CC(C)N=C1CCCC1C(=S)SSC(=S)C1CCCC1=NC(C)C (centres undefined),94.9% (active)
24,CCC(=O)OCCNc1nc(-c2ccccc2)nc2ccccc12,11.6%
